Screens from PubChem.
RecA intein inh – blocks M. tuberculosis RecA intein splicing. inhibition, % (test concentration not listed). cell-free RecA intein splicing, fluorescence. 0.75% of 290,000 active; in the data active means inhibition above about 30%
CCHFV vOTU inh – blocks the CCHF virus ovarian tumor domain protease; CCHFV vOTU protease, Pep-AMC fluorescence; inhibition, % at 11.5 µM; 0.55% of 370,000 active; in the data active means inhibition above about 30%
DUSP3 inh – blocks human VHR1 dual specificity phosphatase; AID 1654; inhibition, % at 13.3 µM; 0.52% of 290,000 active; P51452; recombinant VHR phosphatase, pNPP absorbance; in the data active means inhibition above about 50%
Target sequence (P51452 whole entry, looked up): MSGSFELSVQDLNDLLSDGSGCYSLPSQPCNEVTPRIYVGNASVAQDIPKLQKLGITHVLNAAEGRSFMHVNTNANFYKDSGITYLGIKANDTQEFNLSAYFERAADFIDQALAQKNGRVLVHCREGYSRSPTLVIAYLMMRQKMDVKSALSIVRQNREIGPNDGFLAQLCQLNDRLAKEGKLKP
SARS 3CLpro inh – SARS-CoV 3CLpro protease inhibition | recombinant SARS-CoV 3CLpro, quenched FRET peptide cleavage | inhibition, % at 6 µM | 0.14% of 290,000 active; in the data active means inhibition above about 12%
Hits are given with their value; 0 = inactive; - = no result shown. The list is not random: actives were taken first. Their share in the collection is about 1.5%.

SMILES	RecA intein inh	CCHFV vOTU inh	DUSP3 inh	SARS 3CLpro inh
CC(=O)Nc1ccc(NS(=O)(=O)c2cccc3nonc23)cc1	-	0	58	0
CCNC(=S)N=Nc1c(O)[nH]c2ccc([N+](=O)[O-])cc12	45	0	0	0
COc1ccccc1N1CCN(C(=O)CNC(=O)c2cn(-c3ccccc3OC)c(=O)c3ccccc23)CC1	0	0	0	0
COc1ccc(CCC(=O)OCc2csc(CC(=O)Nc3ccccc3C)n2)cc1	0	0	0	0
CCn1nc(C)cc1C(=O)N1CCCC(C(=O)c2ccc(Oc3ccccc3)cc2)C1 (stereo not given)	0	0	57	0
Cc1ccc(NC(=O)c2cc(NC(=O)c3ccccc3C(=O)O)ccc2N2CCCCC2)cc1	0	0	0	0
COc1ccc(CN2CCN(Cc3cc4ccccc4o3)CC2CCO)cc1C (stereo not given)	0	0	59.1	0
COC(=O)C1CN(C2CCCC2)CCS(=O)(=O)N1Cc1cn(Cc2ccc(C)cc2)nn1 (stereo not given)	-	0	-	-
Cc1oc(S(=O)(=O)N2CCOCC2)cc1C(=O)Nc1ccc(Cl)cc1	0	0	0	0
Cc1onc(-c2ccccc2Cl)c1C(=O)Nc1ccc2c(c1)OCO2	0	0	51	0
Cc1ccc2c(c1)-n1c(nc3cc(F)ccc3c1=O)C(Cc1ccc(O)cc1)NC2=O (stereo not given)	-	0	-	-
C=CCn1c(SCC(=O)Nc2ccccc2-c2ccccc2)nnc1-c1ccc(Cl)cc1	-	0	-	-
O=C(O)c1ccccc1N=Nc1c(O)[nH]c2ccc([N+](=O)[O-])cc12	0	-	0	0
O=C(CN1C(=O)S/C(=C\c2cccs2)C1=O)Nc1ccc(C(=O)O)c(O)c1	0	0	0	14
COc1ccccc1NS(=O)(=O)c1cc(NC(=O)c2sccc2C)ccc1N1CCOCC1	0	0	0	0
CCOC(=O)c1ccc(N2C(=O)c3n[nH]c(-c4ccco4)c3C2c2ccc([N+](=O)[O-])cc2)cc1 (stereo not given)	32	0	0	0
Cc1cc(C)c(OCC(=O)OCC(=O)N2c3ccccc3CC2C)c(C)c1 (stereo not given)	0	0	-	-
COc1cccc(CN(C(=O)CN2C(=O)c3ccccc3S2(=O)=O)C(C(=O)NCC2CCCO2)c2ccco2)c1 (stereo not given)	-	0	0	0
CC(=O)N1C(=O)CC(C)N(C(C)=O)c2ccc([N+](=O)[O-])cc21 (stereo not given)	0	0	0	0
COCCCNC(=O)c1ccccc1Oc1ccccc1	0	0	0	0
Cc1cc(NC(=O)C2CC(c3ccc(F)cc3)=NO2)n(-c2ccccc2)n1 (stereo not given)	0	0	50	0
CC(=O)c1c(C)oc2c1C(=O)c1ccccc1C2=O	0	0	0	0
Cc1cc(C)n(CC(=O)N2CCCC(C(=O)c3cccc(OC(C)C)c3)C2)n1 (stereo not given)	0	0	52	0
CCCn1c(C)cc(C(=O)COc2ccc(C)nc2[N+](=O)[O-])c1C	0	0	54	0
Cc1ccc(Cn2ncc(Cl)c(Cl)c2=O)cc1	38	0	0	0
SMILES	RecA intein inh	CCHFV vOTU inh	DUSP3 inh	SARS 3CLpro inh
O=C(NCC1CCCO1)C(c1ccco1)N(Cc1ccc(F)cc1)C(=O)CN1C(=O)c2ccccc2S1(=O)=O (stereo not given)	0	0	58	0
CCOC(=O)c1cc(C)sc1NC(=O)CSC1=NCCS1	32	0	0	0
CS(=O)(=O)N(Cc1ccc(C(=O)Nc2ccccc2Sc2ccccc2)cc1)c1ccccc1	0	0	0	13
O=C(CCc1cn2ccccc2n1)NC1CCCc2c1cnn2-c1ccccc1F (stereo not given)	0	0	50	0
CCC(C(=O)Nc1cccc(C(F)(F)F)c1)c1ccccc1 (stereo not given)	0	0	0	13
CCC(CC)c1nnc(NC(=O)c2c(-c3ccccc3)noc2C)s1	0	0	50	0
CCc1cccc(CC)c1-n1c(SCC(=O)N2CCCc3ccccc32)nc(O)cc1=O	-	0	-	-
O=C(CN1CCN(c2ccc(C(F)(F)F)cn2)CC1)NCc1ccc2c(c1)OCO2	0	0	0	0
O=C(Nc1ccc(Cl)c(C(F)(F)F)c1)C1Cc2c(-c3ccc4c(c3)OCO4)ccnc2O1 (stereo not given)	-	0	-	-
COc1ccc2oc(C(=O)OCC(=O)N(C)C3CCCCC3)c(C)c2c1	0	0	-	-
COc1ccccc1CC(=O)c1ccc(OCc2ccccc2)cc1	0	0	-	-
Cc1ccc(NC(=O)c2cc(NC(=O)/C=C\C(=O)O)ccc2N2CCCCC2)cc1	48	0	0	0
Cc1ccc(-c2nc(-c3ccncc3)no2)cc1C	0	0	59	0
NC(=O)CN1C(=O)C(O)(CC(=O)c2ccccc2O)c2ccccc21 (stereo not given)	0	0	0	16.4
